Screening results as filed in PubChem BioAssay.
TrxR1 substrate: substrates of rat thioredoxin reductase 1 | purified TrxR1 substrate turnover, NADPH consumption readout | Potency, µM (titrated, usually from 114 µM) | 390,000 tested, 0.01% active | AID 588456; also: nearly all actives have a fitted effect of over 50% in size
Target sequence (O89049 whole entry, looked up): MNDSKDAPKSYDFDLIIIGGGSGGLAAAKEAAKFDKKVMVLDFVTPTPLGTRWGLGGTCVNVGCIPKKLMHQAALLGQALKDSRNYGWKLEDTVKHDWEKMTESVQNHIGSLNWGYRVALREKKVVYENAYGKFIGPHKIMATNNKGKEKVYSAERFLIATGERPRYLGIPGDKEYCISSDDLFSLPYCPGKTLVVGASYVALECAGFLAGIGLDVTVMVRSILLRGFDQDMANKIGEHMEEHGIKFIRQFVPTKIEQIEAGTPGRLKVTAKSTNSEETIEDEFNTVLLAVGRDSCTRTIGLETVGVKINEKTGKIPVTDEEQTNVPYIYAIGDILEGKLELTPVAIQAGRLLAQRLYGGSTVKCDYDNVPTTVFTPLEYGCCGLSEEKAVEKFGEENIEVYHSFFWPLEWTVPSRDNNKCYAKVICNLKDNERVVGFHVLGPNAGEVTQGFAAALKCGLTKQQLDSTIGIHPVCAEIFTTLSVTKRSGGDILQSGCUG
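Rat TrxR1, dispensed at 90 nM, was prereduced with 400 uM NADPH (final) for 5 min at ~22 deg C, then incubated with compound 15 min before 400 uM selenite. A first-read NADPH fluorescence drop versus no-compound background flagged substrates.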
FBPA coupling cs: inhibits coupling enzyme system, counter-screen for aldolase hits. coupling enzyme system counterscreen, AmpLite Red fluorescence. activity change, negative = inhibition, % at 58.2 µM, hits read low. 290,000 tested, 0.67% active; in the data active = activity change below about -30%
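Counterscreen of the coupled detection system alone, without aldolase: glyceraldehyde-3-phosphate coupling enzymes plus AmpLite Red readout. Compounds at 57.5 uM final, 10 min RT preincubation, 20 min RT reaction, fluorescence 525/598 nm.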
VP16 counter: Gal4-VP16 reporter inhibition counter-screen; Potency, µM (series often up to 53.6 µM), hits mostly inhibitors; 310,000 tested, 3.5% active; Drosophila S2 Gal4-VP16 UAS-luciferase, luminescence, 20 h;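 also: Gal4-VP16 expression switched on by copper sulfate through the metallothionein promoter; nearly all actives have a fitted effect of over 50% in size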
GALK inh: blocks human galactokinase activity; P51570; Purified GALK, Kinase-Glo residual ATP luminescence; Potency, µM (highest dose often 57.5 µM), hits mostly inhibitors; 270,000 tested, 0.007% active
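Quantitative HTS: GALK 5 nM, ATP 35 uM, galactose 100 uM, 1 h room temperature, then luciferase-based ATP detection.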
RORgamma inh: blocks mouse ROR gamma transcriptional activity | Drosophila S2 Gal4-RORgamma UAS-luciferase reporter, 20 h | Potency, µM (series often up to 53.6 µM), hits mostly inhibitors | P51450 | 310,000 tested, 5.4% active; also: nearly all actives have a fitted effect of over 60% in size
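In this cell-based reporter format, copper sulfate (700 uM final) drives Gal4–ROR gamma fusion expression from a metallothionein promoter in Drosophila Schneider cells; compounds preincubated 1 hr, reporter read after 20 hr at ambient temperature.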
rTrxR1 inhibitor: blocks rat thioredoxin reductase 1; O89049; recombinant rTrxR1, NADPH fluorescence consumption, selenite substrate; Potency, µM (highest dose often 114 µM), actives largely listed as inhibitors; 390,000 tested, 1% active; AID 588453; also: nearly all actives have a fitted effect of over 65% in size
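Rat TrxR1 (90 nM in the dispensed reagent) was pre-reduced with 400 uM NADPH for 5 min at room temperature, then incubated with compound for 15 min. After 400 uM selenite was added, NADPH fluorescence (Ex 340/Em 450 nm) was followed for 8 min.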
Of the large screens only hits and unclear results are named; the others gave an inactive call. In the library only some 5.9% were active in any assay of this set; here they are far more common. Unless noted, calls follow the shape of the dose curve; as a rule, active = well fitted curve in the direction sought with a large enough effect; inconclusive = small, poorly fitted or top-dose-only effect, or another doubt; inactive = no such curve, though single readings can be large; an effect the other way counts as inactive or inconclusive.

CCOc1ccccc1C(=O)NC(C(=O)OCC(=O)Nc1nnc(-c2ccccc2)o1)C(C)C (configuration not stated)	VP16 counter 5µM, RORgamma inh 2.2µM
CCCN1C(=O)/C(=C/c2ccc(C)s2)NC1=S	VP16 counter 10µM, RORgamma inh 5.6µM
C=CCNC(=S)NNC(=O)c1cccc(Br)c1	VP16 counter inconclusive, RORgamma inh inconclusive
C=CCN(CC=C)C(=S)NC(=O)c1ccc([N+](=O)[O-])cc1	VP16 counter 0.126µM, RORgamma inh 0.126µM
O=Cc1c(NCCc2ccc(F)cc2)c2ccccc2[nH]c1=O	none
O=C1C=CC(=O)N1	rTrxR1 inhibitor 2µM (no result: FBPA coupling cs, VP16 counter, GALK inh, RORgamma inh)
O=C(CNc1cccc([N+](=O)[O-])c1)N/N=C/c1ccc([N+](=O)[O-])o1	none
Cc1cccc(/C(N)=N/OC(=O)c2cccc3ccccc23)c1	VP16 counter 5.62µM, RORgamma inh 1.12µM (no result: TrxR1 substrate, FBPA coupling cs, rTrxR1 inhibitor)
Cc1ccc(C(O)(C(=O)NNc2ccc3ccccc3n2)c2ccc(C)cc2)cc1	VP16 counter 8.91µM, RORgamma inh 10µM
Cc1ccn2cc(-c3cccc(NC(=O)CCC(=O)O)c3)nc2c1	VP16 counter 10µM, RORgamma inh 7.1µM
Cc1cc(/C=C2/NC(=O)NC2=O)c(C)n1-c1sc2c(c1C#N)CCCC2	RORgamma inh 11µM
O=C(NCCCN1CCOCC1)c1ccc(-n2nc(C(F)(F)F)cc2-c2cccs2)cc1	none
C=CCn1c(SCc2ccccc2C#N)nnc1-c1cc(Br)ccc1O	VP16 counter 25µM, RORgamma inh 18µM
CN1C(=O)c2c(sc3c2CCCC3)NC1c1ccccc1O (configuration not stated)	VP16 counter inconclusive (no result: TrxR1 substrate, rTrxR1 inhibitor)
CC(C)(C)c1ccc(-c2nnc3sc(-c4ccccn4)nn23)cc1	RORgamma inh inconclusive
COc1ccc(C(=O)NCC(=O)OCC(=O)N2CCN(S(=O)(=O)c3ccccc3)CC2)cc1	none
Cc1cc(C)c2cc(C#N)c(SCC(=O)NCc3ccco3)nc2c1	VP16 counter inconclusive, RORgamma inh 12.6µM, rTrxR1 inhibitor 56.2µM
Cn1c(NN)nc2ccccc2c1=O	RORgamma inh inconclusive
O=c1cnnc(N/N=C/c2c[nH]c3ccccc23)[nH]1	RORgamma inh inconclusive
COc1ccc(-c2nn(-c3ccccc3)cc2/C=N/NC(=O)c2cccc(S(=O)(=O)Nc3ccccc3Cl)c2)cc1	VP16 counter 1.78µM, RORgamma inh 1.78µM
O=C(Nc1ccc2c(c1)nc1n2CCN(C2CCCCC2)C1)NC1CCCCC1	FBPA coupling cs -32 (no result: TrxR1 substrate, rTrxR1 inhibitor)
CCC(=O)Nc1c2c(nc3c1CCC3)CCCC2	none
O=C(Nc1nc2n(n1)C(c1ccc(Cl)cc1)CC(c1ccc(Cl)cc1)N2)c1ccco1 (configuration not stated)	VP16 counter 3.55µM, RORgamma inh 3.16µM
Fc1ccccc1C(c1nnnn1C1CCCC1)N1CCN(Cc2ccccc2)CC1 (configuration not stated)	none
CCCCc1nc(SCC(=O)N2CCCC2)c2c(=O)n(C)c(=O)n(C)c2n1	none
CCc1c(C(C)S(=O)(=O)c2ccc(C)cc2)[nH]c(=O)n1-c1ccc(C)cc1 (configuration not stated)	RORgamma inh inconclusive, rTrxR1 inhibitor inconclusive
Cc1c(C(=O)Nc2ccccc2)cnn1-c1ccccc1	none (no result: FBPA coupling cs, VP16 counter, GALK inh, RORgamma inh)
CCOc1cc(/C=C2/C(=O)ON=C2C)cc(Br)c1O	VP16 counter inconclusive, RORgamma inh inconclusive, rTrxR1 inhibitor inconclusive
CC(C)C(=O)NCCc1nc2ccccc2n1CCc1ccccc1	none
COC(=O)COc1ccc(C2Nc3c(Cl)ccc(C(=O)O)c3C3C=CCC32)cc1 (configuration not stated)	rTrxR1 inhibitor 13µM
O=C(O)CCC(=O)c1cccc2ccccc12	none
N#CC1(C#N)OC12CCS(=O)(=O)c1ccccc12 (configuration not stated)	rTrxR1 inhibitor 50µM (no result: FBPA coupling cs, VP16 counter, GALK inh, RORgamma inh)
COc1ccccc1-c1nc(NC(C)=O)n[nH]1	none
Nc1nc2ccccc2n1/N=C/c1ccc(-c2ccccc2)o1	VP16 counter inconclusive, RORgamma inh 7.9µM
Cc1ccc(C(=O)/C=C/C(=O)c2ccc(C)cc2)cc1	VP16 counter inconclusive, RORgamma inh 5µM, rTrxR1 inhibitor 3.2µM
CNC(=S)NNC(=O)c1ccccc1Br	VP16 counter inconclusive, RORgamma inh 13µM (no result: GALK inh)
CN(CC(=O)Nc1cccc(F)c1)C(=O)CCCN1C(=O)c2cccc3cccc(c23)C1=O	none (no result: FBPA coupling cs, VP16 counter, GALK inh, RORgamma inh)
S=c1[nH]nc(-c2cccs2)n1/N=C/c1c(Cl)cccc1Cl	RORgamma inh 11µM
Cc1cc(C=C2C(=O)c3ccccc3C2=O)c(C)n1-c1ccccc1	VP16 counter 16µM, RORgamma inh 0.063µM
O=[N+]([O-])c1ccc(N=Nc2ccc(O)cc2O)cc1	VP16 counter 0.63µM, RORgamma inh inconclusive
C/C(CC(=O)NC1CCCCC1)=N\NC(=O)c1ccccc1C	none
CC(=O)N/N=C/c1ccc([N+](=O)[O-])o1	VP16 counter 3.5µM, RORgamma inh inconclusive (no result: TrxR1 substrate, FBPA coupling cs, GALK inh, rTrxR1 inhibitor)
O=C(CCN1CCN(c2ccccc2)CC1)c1ccc(Cl)cc1	VP16 counter inconclusive, RORgamma inh inconclusive, rTrxR1 inhibitor 1.6µM
CCCNC(=O)C(=O)NCCC1=CCCCC1	none
COCCNC(=S)N/N=C(\C)c1ccc(Cl)s1	VP16 counter 3.16µM, RORgamma inh 0.794µM
COCCNC(=S)N/N=C/c1ccc([N+](=O)[O-])cc1	VP16 counter inconclusive, RORgamma inh inconclusive
C=CCNc1sc(C(=O)c2ccccc2)c(N)c1-c1nc2ccccc2s1	VP16 counter 16µM, RORgamma inh 4.5µM
C=CCNC(=O)c1ccc(-c2cccc([N+](=O)[O-])c2)o1	none
COc1cc([N+](=O)[O-])cc(/C=N/NC(=O)c2ccc(C)nc2)c1O	TrxR1 substrate inconclusive, VP16 counter 0.63µM, RORgamma inh 0.89µM, rTrxR1 inhibitor inconclusive
COc1cc(CNCCc2ccccc2F)ccc1OCc1ccc(Cl)nc1	none
N#C/C(=C(/O)c1ccc([N+](=O)[O-])cc1)c1nc2ccccc2[nH]1	none (no result: GALK inh)
O=C(c1ccc(S(=O)(=O)Cc2cc(F)ccc2F)c([N+](=O)[O-])c1)N1CCCCC1	rTrxR1 inhibitor 4.5µM
Cn1ncc([N+](=O)[O-])c1C(=O)N/N=C/c1cccc([N+](=O)[O-])c1	FBPA coupling cs -35
Cc1ccc2nc(N(CCCN(C)C)C(=O)c3sc4ccccc4c3Cl)sc2c1	RORgamma inh inconclusive, rTrxR1 inhibitor 50µM
